Experimental data published in PubChem BioAssay (Tox21).
“And” between values parts separate entries of the source, which are not always exact repeats. Equal entries are not always repeated. Results filed as inconclusive are left out. The source holds several records for some structures; these can differ, active in one and inactive in another. The source made the active and inactive calls. Unless noted, the call rests on the fitted dose curve.

Experiments:
[1] = Nuclear factor erythroid 2-related factor 2/antioxidant responsive element (Nrf2/ARE) small molecule agonists: qHTS cell viability counter screen in human keratinocytes (AID 1919968; active means well fitted curve in the direction sought with a large enough effect in the repeat runs; an effect the other way counts as inactive or inconclusive; further: nearly all actives have a fitted effect of over 55% in size; further: potency means the concentration at half of the fitted maximal effect)
How it was run: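 Fluorescence read-out from CellTiter-Fluor after 1 h at 37 C. Wells held HaCaT-derived ARE-luciferase reporter cells (1,500/well) treated 23 h with DMSO-dissolved compounds. Run in the same wells as the luciferase agonist read.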

[2] = target: KiSS-1 receptor (Homo sapiens) (UniProt Q969F8); experiment: Human kisspeptin (KISS1R) small molecule agonists, calcium flux assay in KISS1R-HEK293 cells (AID 1920064; active means well fitted curve in the direction sought with a large enough effect in the repeat runs; an effect the other way counts as inactive or inconclusive)
How it was run: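 Calcium flux read-out: kinetic fluorescence at Ex/Em=480/540, 1 s intervals over 3 min, after pin-tool compound addition to dye-loaded KISS1R-HEK293 cells. Fifteen concentrations, triplicates.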

[3] = G protein-coupled receptor (GPCR) small molecule agonists, calcium flux assay: HEK293 wild type cell line counter screen (AID 1920065)
How it was run: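 Agonist mode; 18 h seeding at 37 C, 1 h dye load at 37 C; compounds pinned from DMSO, ATP as positive control; kinetic fluorescence 480/540 nm, 3 min, 1 s reads; 15 concentrations, triplicate.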

[4] = p53 small molecule agonists, cell-based qHTS assay with human liver microsomes (AID 1963577);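 further: p53 response element beta-lactamase reporter cells with liver microsomes plus NADPH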
How it was run: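 Steps: plate p53RE-bla cells, incubate 5 h at 37 C; add compound in DMSO; add microsomes (0.5 mg/mL final) and NADPH (0.5 mg/mL final); incubate 16 h at 37 C; add LiveBLAzer, 2 h RT; read fluorescence.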

[5] = p53 small molecule agonists, cell-based qHTS assay with rat liver microsomes (AID 1963578)
How it was run: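 Metabolic activation is supplied by rat liver microsomes with NADPH (each 0.5 mg/mL final). p53RE-bla cells incubate with compound 16 h at 37 C; reporter activity is measured by LiveBLAzer fluorescence.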

[6] = p53 small molecule agonists, cell-based qHTS assay with human liver microsomes: qHTS cell viability counter screen (AID 1963579); further: nearly all actives have a fitted effect of over 45% in size; further: potency means the concentration at half of the fitted maximal effect
How it was run: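 After the 460/530 nm beta-lactamase read, CellTiter-Glo was added to the same wells and luminescence measured after 30 min at room temperature, giving viability of p53RE-bla cells treated 16 h with compounds plus microsomes and NADPH.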

[7] = p53 small molecule agonists, cell-based qHTS assay with rat liver microsomes: qHTS cell viability counter screen (AID 1963580); further: nearly all actives have a fitted effect of over 45% in size; further: potency means the concentration at half of the fitted maximal effect
How it was run: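 Cytotoxicity counter screen: intracellular ATP measured by CellTiter-Glo luminescence in the same wells as the beta-lactamase reporter read, on HCT-116 p53RE-bla cells exposed 16 h at 37 C to compounds with rat liver microsomes and NADPH, each 0.5 mg/mL final.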

[8] = p53 small molecule agonists, cell-based qHTS assay: qHTS cell viability counter screen (AID 1963581); further: nearly all actives have a fitted effect of over 45% in size; further: potency means the concentration at half of the fitted maximal effect
How it was run: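 Cytotoxicity read-out: ATP-based luminescence (CellTiter-Glo, 30 min RT) measured in the same wells as the p53 reporter assay, HCT-116 p53RE-bla cells, 16 h compound exposure at 37 C.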

[9] = p53 small molecule agonists, cell-based qHTS assay (AID 1963582; active means well fitted activation curve with a large enough effect in the signal ratio in the repeat runs, not every such curve was filed as active; the % refers to the signal ratio)
How it was run: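 Fluorescence intensity read-out of a beta-lactamase reporter under a p53 response element. Cells were exposed to DMSO-dissolved compounds for 16 h at 37 C, then developed with FRET substrate for 2 h at RT.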

[10] = target: 5-hydroxytryptamine receptor 2A (Homo sapiens) (UniProt P28223); experiment: 5-hydroxytryptamine receptor 2A (HTR2A) small molecule antagonists, cell-based qHTS assay (AID 1963586); further: nearly all actives have a fitted effect of over 45% in size; further: potency means the concentration at half of the fitted maximal effect
How it was run: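 CHO cells stably expressing human HTR2A were plated for 18 h at 37 C, then loaded with calcium dye for 1 h. Compounds were preincubated 5 min at room temperature before DOI (4 nM solution) was added. Kinetic fluorescence was read for 3 min.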

[11] = target: 5-hydroxytryptamine receptor 2A (Homo sapiens) (UniProt P28223); experiment: 5-hydroxytryptamine receptor 2A (HTR2A) small molecule agonists, cell-based qHTS assay (AID 1963587); further: nearly all actives have a fitted effect of over 30% in size; further: potency means the concentration at half of the fitted maximal effect
How it was run: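 CHO cells stably expressing human HTR2A, plated 18 h, loaded with calcium dye 1 h at 37 C. Agonist mode: compounds added and intracellular calcium fluorescence recorded kinetically for 2 min at 1 sec intervals.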

[12] = target: Muscarinic acetylcholine receptor M1 (Homo sapiens) (UniProt P11229); experiment: Cholinergic receptor muscarinic 1 (CHRM1) small molecule antagonists, cell-based qHTS assay (AID 1963588); further: nearly all actives have a fitted effect of over 40% in size; further: potency means the concentration at half of the fitted maximal effect
How it was run: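 Compounds were tested at 15 concentrations in three independent runs. Dye-loaded CHRM1-CHO cells were exposed 5 min at room temperature before stimulation by acetylcholine added at 50nM. Intracellular calcium was read kinetically on FDSS for 3 min.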

[13] = target: Muscarinic acetylcholine receptor M1 (Homo sapiens) (UniProt P11229); experiment: Cholinergic receptor muscarinic 1 (CHRM1) small molecule agonists, cell-based qHTS assay (AID 1963589); further: nearly all actives have a fitted effect of over 35% in size
How it was run: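 Calcium flux read-out: kinetic fluorescence at 1 sec intervals after pin-tool compound addition to dye-loaded CHRM1-CHO cells (human M1). Agonist mode; 15 concentrations tested in triplicate independent runs.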

[14] = cAMP Responsive Elements (CRE) small molecule agonists, cell-based qHTS assay (AID 1963590)
How it was run: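 Beta-lactamase reporter readout: LiveBLAzer B/G FRET substrate, 2 h at room temperature, added after 3 h compound treatment of CRE-bla HEK 293T cells at 37 C/5% CO2.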

[15] = cAMP Responsive Elements (CRE) small molecule antagonists, cell-based qHTS assay (AID 1963591; active means well fitted inhibition curve with a large enough effect in the signal ratio in the repeat runs, not every such curve was filed as active; the % refers to the signal ratio)
How it was run: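 HEK293T CRE-bla; 18 h preincubation; compound pin-transfer; NKH477 0.25 uM final, 3 h, 37 C; LiveBLAzer FRET substrate 2 h RT.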

[16] = target: Beta-2 adrenergic receptor (Homo sapiens) (UniProt P07550); experiment: Adrenergic beta2 receptor (ADRB2) small molecule antagonists, cell-based qHTS assay (AID 1963592); further: series mostly up to about 92 µM; nearly all actives have a fitted effect of over 50% in size
How it was run: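 Assay format: CHO-ADRB2 cells, 18-20hr seeding at 37C/5% CO2, then compound plus 1nM isoproterenol agonist mix for 0.5hr RT. Homogeneous time-resolved fluorescence cAMP detection after 1hr, expressed as 665/615 nm ratio.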

[17] = target: D(2) dopamine receptor (Homo sapiens) (UniProt P14416); experiment: Dopamine D2 receptor (DRD2) small molecule agonists, cell-based qHTS assay (AID 1963594); further: nearly all actives have a fitted effect of over 35% in size
How it was run: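 HEK293 cells stably expressing human DRD2, pre-treated with PDE inhibitor Ro20-1724 (0.1 mM final) and compound 10 min at room temperature, then stimulated with NKH477 (200nM […]) for 30 min. cAMP read by HTRF (665/620 nm).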

[18] = target: D(2) dopamine receptor (Homo sapiens) (UniProt P14416); experiment: Dopamine D2 receptor (DRD2) small molecule antagonists, cell-based qHTS assay (AID 1963595; active means well fitted inhibition curve with a large enough effect in the signal ratio in the repeat runs, with a control signal flat; the % refers to the signal ratio; further: potency means the concentration at half of the fitted maximal effect)
How it was run: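 HEK293 cells stably expressing DRD2, preincubated with 0.1 mM Ro20-1724 and compounds 10 min, were stimulated with 200 nM NKH477 plus 12 nM quinpirole for 30 min at room temperature; cAMP measured by HTRF (665/620 nm).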

[19] = target: Beta-2 adrenergic receptor (Homo sapiens) (UniProt P07550); experiment: Adrenergic beta2 receptor (ADRB2) small molecule agonists, cell-based qHTS assay (AID 1963593);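 further: CHO cells stably overexpressing human ADRB2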
How it was run: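 CHO cells stably over-expressing ADRB2 were plated overnight at 37C, then dosed with compounds plus a stimulation mix containing 100uM IBMX and 25uM Ro-20-1724 for 0.5hr at room temperature. cAMP was measured by HTRF competition, 1hr.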

[20] = Nuclear factor erythroid 2-related factor 2/antioxidant responsive element (Nrf2/ARE) small molecule agonists: luciferase reporter gene qHTS assay in human keratinocytes (AID 1919969); further: nearly all actives have a fitted effect of over 35% in size
On the % scale 0 is the no-effect control and ±100 the full control effect.

Chain of KiSS-1 receptor (Homo sapiens) (Q969F8 whole entry, looked up): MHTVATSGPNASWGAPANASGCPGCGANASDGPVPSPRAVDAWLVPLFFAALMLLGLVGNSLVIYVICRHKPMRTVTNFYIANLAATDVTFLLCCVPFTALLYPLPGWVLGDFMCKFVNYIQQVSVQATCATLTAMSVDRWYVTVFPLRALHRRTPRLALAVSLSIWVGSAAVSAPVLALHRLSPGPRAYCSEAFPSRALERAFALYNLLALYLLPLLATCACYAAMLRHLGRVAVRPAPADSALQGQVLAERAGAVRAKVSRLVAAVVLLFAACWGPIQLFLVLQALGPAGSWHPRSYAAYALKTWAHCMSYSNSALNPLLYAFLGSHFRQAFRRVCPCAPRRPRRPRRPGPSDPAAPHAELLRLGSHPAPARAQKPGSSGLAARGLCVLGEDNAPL
Chain of 5-hydroxytryptamine receptor 2A (Homo sapiens) (P28223 whole entry, looked up): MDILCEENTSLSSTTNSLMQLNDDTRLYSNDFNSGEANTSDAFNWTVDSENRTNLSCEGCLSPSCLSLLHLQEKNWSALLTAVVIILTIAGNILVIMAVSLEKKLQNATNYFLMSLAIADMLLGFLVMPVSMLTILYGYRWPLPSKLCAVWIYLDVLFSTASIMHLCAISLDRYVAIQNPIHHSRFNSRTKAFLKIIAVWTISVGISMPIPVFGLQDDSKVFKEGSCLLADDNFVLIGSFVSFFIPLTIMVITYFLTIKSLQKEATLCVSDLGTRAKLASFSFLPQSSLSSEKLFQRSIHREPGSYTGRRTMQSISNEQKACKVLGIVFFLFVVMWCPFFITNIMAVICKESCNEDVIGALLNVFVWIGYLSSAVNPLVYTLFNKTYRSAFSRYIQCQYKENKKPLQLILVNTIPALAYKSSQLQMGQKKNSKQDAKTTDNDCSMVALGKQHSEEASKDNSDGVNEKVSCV
Chain of Beta-2 adrenergic receptor (Homo sapiens) (P07550 whole entry, looked up): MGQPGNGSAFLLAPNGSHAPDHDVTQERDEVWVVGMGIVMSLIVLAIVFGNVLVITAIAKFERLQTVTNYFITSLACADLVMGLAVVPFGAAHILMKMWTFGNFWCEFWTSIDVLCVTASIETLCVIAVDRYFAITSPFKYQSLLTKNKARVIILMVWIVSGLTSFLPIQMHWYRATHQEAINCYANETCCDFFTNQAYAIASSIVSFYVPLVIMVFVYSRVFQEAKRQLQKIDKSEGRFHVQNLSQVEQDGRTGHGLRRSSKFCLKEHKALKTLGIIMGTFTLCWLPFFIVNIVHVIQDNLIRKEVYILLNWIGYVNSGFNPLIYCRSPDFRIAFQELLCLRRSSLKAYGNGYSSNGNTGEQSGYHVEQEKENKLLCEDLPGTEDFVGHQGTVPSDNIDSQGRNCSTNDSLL
Chain of D(2) dopamine receptor (Homo sapiens) (P14416 whole entry, looked up): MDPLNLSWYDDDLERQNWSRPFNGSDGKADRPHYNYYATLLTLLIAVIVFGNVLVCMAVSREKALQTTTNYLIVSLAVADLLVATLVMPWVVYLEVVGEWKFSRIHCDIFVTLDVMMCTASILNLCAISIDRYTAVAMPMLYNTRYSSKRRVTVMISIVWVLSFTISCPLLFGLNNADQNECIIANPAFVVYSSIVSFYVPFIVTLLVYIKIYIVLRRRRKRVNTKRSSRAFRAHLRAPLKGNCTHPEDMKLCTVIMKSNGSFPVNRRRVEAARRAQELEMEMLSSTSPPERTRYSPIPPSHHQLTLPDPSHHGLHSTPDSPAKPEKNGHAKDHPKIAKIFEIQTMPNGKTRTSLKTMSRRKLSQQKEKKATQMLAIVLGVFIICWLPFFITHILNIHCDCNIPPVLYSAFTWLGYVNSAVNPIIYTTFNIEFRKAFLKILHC
Chain of Muscarinic acetylcholine receptor M1 (Homo sapiens) (P11229 whole entry, looked up): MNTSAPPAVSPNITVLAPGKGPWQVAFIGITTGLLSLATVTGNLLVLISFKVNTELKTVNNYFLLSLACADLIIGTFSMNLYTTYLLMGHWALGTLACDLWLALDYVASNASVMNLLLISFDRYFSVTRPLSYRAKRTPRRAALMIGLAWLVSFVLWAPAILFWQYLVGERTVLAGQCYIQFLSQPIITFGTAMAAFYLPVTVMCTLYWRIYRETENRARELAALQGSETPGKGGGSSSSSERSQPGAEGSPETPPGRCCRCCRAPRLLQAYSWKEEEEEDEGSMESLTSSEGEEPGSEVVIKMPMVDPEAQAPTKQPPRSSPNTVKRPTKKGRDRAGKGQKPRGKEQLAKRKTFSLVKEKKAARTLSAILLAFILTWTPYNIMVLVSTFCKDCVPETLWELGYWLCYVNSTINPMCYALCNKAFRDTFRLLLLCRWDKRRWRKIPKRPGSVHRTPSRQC

CC(C)(C)C1CCCCC1O (stereo unspecified)
inactive: Potency [1] | Potency [2] | Potency [3] | Potency [4] | Potency [5] | Potency [6] | Potency [7] | Potency [8] | Potency [9] | Potency [10] | Potency [11] | Potency [12] | Potency [13] | Potency [14] | Potency [15] | Potency [16] | Potency [17] | Potency [18]

O=C(c1ccc(Cl)cc1)c1ccc(Cl)cc1
inactive: Potency [1] | Potency [2] | Potency [3] | Potency [4] | Potency [5] | Potency [6] | Potency [7] | Potency [8] | Potency [9] | Potency [10] | Potency [11] | Potency [12] | Potency [13] | Potency [14] | Potency [15] | Potency [16] | Potency [17] | Potency [18]

NCCOCCN
inactive: Potency [1] | Potency [2] | Potency [3] | Potency [4] | Potency [5] | Potency [6] | Potency [7] | Potency [8] | Potency [9] | Potency [10] | Potency [11] | Potency [12] | Potency [13] | Potency [14] | Potency [15] | Potency [16] | Potency [17] | Potency [18]

COC(=O)OC
inactive: Potency [1] | Potency [2] | Potency [3] | Potency [4] | Potency [5] | Potency [6] | Potency [7] | Potency [8] | Potency [9] | Potency [10] | Potency [11] | Potency [12] | Potency [13] | Potency [15] | Potency [16] | Potency [19] | Potency [17] | Potency [18]

Nc1nc(=O)n([C@@H]2O[C@H](CO)[C@@H](O)[C@@H]2F)cc1I
inactive: Potency [1] | Potency [20] | Potency [3] | Potency [4] | Potency [5] | Potency [6] | Potency [7] | Potency [8] | Potency [10] | Potency [11] | Potency [12] | Potency [13] | Potency [14] | Potency [15] | Potency [16] | Potency [19] | Potency [17] | Potency [18]

CCCCCCCCCCCCCC[P+](CCCC)(CCCC)CCCC
inactive: Potency [20] | Potency [13] | Potency [16] | Potency [19] | Potency [17]
active: Potency [1] 9.63 µM and 24.3 µM | Potency [6] 45.5 µM and 20.4 µM | Potency [7] 45.5 µM and 40.8 µM | Potency [8] 20.3 µM and 25.7 µM | Potency [10] 14.8 µM and 18.8 µM | Potency [11] 21.8 µM and 54.9 µM | Potency [18] 17.1 µM and 43.3 µM
inactive and 9.42 µM (active): Potency [12]

O=C(O)CN(CCN(CC(=O)O)CC(=O)O)CCN(CC(=O)O)CC(=O)O
inactive: activity change, negative = cytotoxicity [1] -0.92% [at 19 µM] | activity, positive = activation [20] -0.151% [at 19 µM] | activation [3] 1.29% [at 11.8 µM] | activation [4] -9.98% [at 13.5 µM] | activation [5] -0.423% [at 13.6 µM] | activity change, negative = cytotoxicity [6] -3.04% [at 13.5 µM] | activity change, negative = cytotoxicity [7] -9.7% [at 13.5 µM] | activity change, negative = cytotoxicity [8] -11.9% [at 13.5 µM] | activation [9] 12.4% [at 13.5 µM] | activity, negative = inhibition [10] 10.6% [at 12.7 µM] | activation [11] 7.55% [at 15.9 µM] | activity, negative = inhibition [12] 9.64% [at 12.6 µM] | activation [13] -0.409% [at 15.8 µM] | activation [14] 1.22% [at 19 µM] | activity change, negative = inhibition [15] 3.68% [at 18.9 µM] | activity change, negative = inhibition [16] 2.09% [at 19 µM] | activation [17] -12% [at 19 µM] | activity change, negative = inhibition [18] 6.7% [at 18.9 µM]
